The values below come from PMC8384837, “Expanding the binding specificity for RNA recognition by a PUF domain”.

The first experiment has as its target PUM1 PUF domain R5-RFV (Homo sapiens, UniProt Q14671 828-1176, C1007R;R1008F;Q1011V). The experiment is described as follows: yeast three-hybrid, YBZ-1, SC-Leu-His + 0.5 mM 3-AT, 4 days. Particulars: tags: N-Gal4 AD-HA kept; label: inside an RPR1-promoter hybrid RNA with tandem MS2 sites; ssRNA. Put shortly:
(§1)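 Repeat regions from input (SC-Leu) and selection (SC-Leu-His + 0.5 mM 3-AT) plates were PCR-amplified and Illumina-sequenced after four days of growth. The cells were strain YBZ-1 with a LexA–MS2 coat fusion and a HIS3 reporter, co-expressing Pumilio-1 PUF domain libraries and matching RNA elements from a centromeric plasmid. The interaction score is the log change in variant frequency from input to selection, taken in log2 with a pseudocount of 1 for absent variants.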
For “GGCUAGAACUAGUGGAUCCCCCGGCGCCCGGCGGCUCGAGCCCGGGUAAGUGUUAAUAGUCUGCAUGCCGCCGGGCGCCAUGCCUGCAGGUCGACUCUAGAAAACAUG”, the binding signal is 4.04 log2 enrichment (interaction score).

For “GGCUAGAACUAGUGGAUCCCCCGGCGCCCGGCGGCUCGAGCCCGGGUAAGUGUAAAUAGUCUGCAUGCCGCCGGGCGCCAUGCCUGCAGGUCGACUCUAGAAAACAUG”, the binding signal was 2.29 log2 enrichment (interaction score).

For “GGCUAGAACUAGUGGAUCCCCCGGCGCCCGGCGGCUCGAGCCCGGGUAAGUGUGAAUAGUCUGCAUGCCGCCGGGCGCCAUGCCUGCAGGUCGACUCUAGAAAACAUG”, the binding signal was 1.88 log2 enrichment (interaction score).

In the case of “GGCUAGAACUAGUGGAUCCCCCGGCGCCCGGCGGCUCGAGCCCGGGUAAGUGUCAAUAGUCUGCAUGCCGCCGGGCGCCAUGCCUGCAGGUCGACUCUAGAAAACAUG”, the binding signal is 5.48 log2 enrichment (interaction score).

A further experiment addresses PUM1 PUF domain R3-SRR (Homo sapiens, UniProt Q14671 828-1176, C935S;Q939R). Described as above. Particulars: tags: N-Gal4 AD-HA kept; label: inside an RPR1-promoter hybrid RNA with tandem MS2 sites; ssRNA. Put shortly:
as §1
Take “GGCUAGAACUAGUGGAUCCCCCGGCGCCCGGCGGCUCGAGCCCGGGUAAGUGUAAGUAGUCUGCAUGCCGCCGGGCGCCAUGCCUGCAGGUCGACUCUAGAAAACAUG”: the binding signal is 2.24 log2 enrichment (interaction score).

As for “GGCUAGAACUAGUGGAUCCCCCGGCGCCCGGCGGCUCGAGCCCGGGUAAGUGUAAAUAGUCUGCAUGCCGCCGGGCGCCAUGCCUGCAGGUCGACUCUAGAAAACAUG”, the binding signal was 0.87 log2 enrichment (interaction score).

Regarding “GGCUAGAACUAGUGGAUCCCCCGGCGCCCGGCGGCUCGAGCCCGGGUAAGUGUAAUUAGUCUGCAUGCCGCCGGGCGCCAUGCCUGCAGGUCGACUCUAGAAAACAUG”, the binding signal was 3.98 log2 enrichment (interaction score).

In the case of “GGCUAGAACUAGUGGAUCCCCCGGCGCCCGGCGGCUCGAGCCCGGGUAAGUGUAACUAGUCUGCAUGCCGCCGGGCGCCAUGCCUGCAGGUCGACUCUAGAAAACAUG”, the binding signal is 3.34 log2 enrichment (interaction score).

The target in the next experiment is PUM1 PUF domain R4-CPV (Homo sapiens, UniProt Q14671 828-1176, N971C;H972P;Q975V). Described as above. Particulars: tags: N-Gal4 AD-HA kept; label: inside an RPR1-promoter hybrid RNA with tandem MS2 sites; ssRNA. Put shortly:
as §1
In the case of “GGCUAGAACUAGUGGAUCCCCCGGCGCCCGGCGGCUCGAGCCCGGGUAAGUGUAUAUAGUCUGCAUGCCGCCGGGCGCCAUGCCUGCAGGUCGACUCUAGAAAACAUG”, the binding signal is 2.93 log2 enrichment (interaction score).

With “GGCUAGAACUAGUGGAUCCCCCGGCGCCCGGCGGCUCGAGCCCGGGUAAGUGUAAAUAGUCUGCAUGCCGCCGGGCGCCAUGCCUGCAGGUCGACUCUAGAAAACAUG”, the binding signal is 1.1 log2 enrichment (interaction score).

As to “GGCUAGAACUAGUGGAUCCCCCGGCGCCCGGCGGCUCGAGCCCGGGUAAGUGUACAUAGUCUGCAUGCCGCCGGGCGCCAUGCCUGCAGGUCGACUCUAGAAAACAUG”, the binding signal was 1.61 log2 enrichment (interaction score).
